# Assay results from PMC7862700, “An all-to-all approach to the identification of sequence-specific readers for epigenetic DNA modifications on cytosine”.
# Tests used:
# Assay in all cases: DAPPL (digital affinity profiling via proximity ligation, sequencing); 10 mM Tris-HCl pH 7.5, 50 mM NaCl, 1 mM DTT, 4% glycerol, room temperature, 30 min; GST-TFs on glutathione beads, 16-mer random dsDNA library, 0.1% formaldehyde crosslink after washing; high values mean tight binding
# FEV = molecular target: T1, FEV (Homo sapiens, UniProt Q99581 1-238); details: protein: recombinant; tags: N-terminal GST; dsDNA, one strand shown
# T1 sequence: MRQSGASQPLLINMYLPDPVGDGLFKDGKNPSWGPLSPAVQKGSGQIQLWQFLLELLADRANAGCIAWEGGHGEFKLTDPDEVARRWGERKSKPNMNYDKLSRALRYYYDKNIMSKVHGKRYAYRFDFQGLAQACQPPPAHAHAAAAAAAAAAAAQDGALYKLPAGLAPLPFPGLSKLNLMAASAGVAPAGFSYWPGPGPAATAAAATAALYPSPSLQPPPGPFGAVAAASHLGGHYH
# How it was run: (§1)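 Binding signal is each hexamer's read frequency for a factor divided by its frequency in the tag-only sample. The factors were GST-fused human transcription factors from yeast, captured on glutathione beads, DNA-barcoded and pooled with that sample. Pools were incubated with 200 nmole of a random double-stranded 16-mer DNA library in Tris/NaCl/DTT/glycerol buffer at room temperature for 30 min, then washed, crosslinked with 0.1% formaldehyde, proximity-ligated with BsaI/T4 ligase (1 h, 37 °C), PCR-amplified and sequenced on an Illumina NextSeq500.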
# ETV5 = ETV5 (Homo sapiens, UniProt P41161 1-510); details: protein: recombinant; tags: N-terminal GST; dsDNA, one strand shown
# Chain of ETV5 (P41161 whole entry): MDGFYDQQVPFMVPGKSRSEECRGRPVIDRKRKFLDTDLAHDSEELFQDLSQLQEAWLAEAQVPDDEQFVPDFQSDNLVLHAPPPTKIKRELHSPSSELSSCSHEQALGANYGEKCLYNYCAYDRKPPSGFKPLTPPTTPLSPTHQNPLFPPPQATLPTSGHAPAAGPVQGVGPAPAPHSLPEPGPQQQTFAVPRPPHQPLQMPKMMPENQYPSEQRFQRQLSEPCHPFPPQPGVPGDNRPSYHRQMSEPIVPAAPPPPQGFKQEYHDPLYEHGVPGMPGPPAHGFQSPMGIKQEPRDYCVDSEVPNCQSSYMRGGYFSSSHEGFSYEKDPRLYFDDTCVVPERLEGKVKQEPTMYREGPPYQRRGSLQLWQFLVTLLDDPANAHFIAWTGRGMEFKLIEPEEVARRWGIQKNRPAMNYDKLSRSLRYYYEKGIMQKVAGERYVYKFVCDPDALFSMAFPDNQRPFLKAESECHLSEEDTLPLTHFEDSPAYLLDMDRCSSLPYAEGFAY
# How it was run: as §1
# HSF1 = HSF1 (Homo sapiens, UniProt Q00613 1-529); details: protein: recombinant; tags: N-terminal GST; chain copies: 3; dsDNA, one strand shown
# Chain of HSF1 (Q00613 whole entry): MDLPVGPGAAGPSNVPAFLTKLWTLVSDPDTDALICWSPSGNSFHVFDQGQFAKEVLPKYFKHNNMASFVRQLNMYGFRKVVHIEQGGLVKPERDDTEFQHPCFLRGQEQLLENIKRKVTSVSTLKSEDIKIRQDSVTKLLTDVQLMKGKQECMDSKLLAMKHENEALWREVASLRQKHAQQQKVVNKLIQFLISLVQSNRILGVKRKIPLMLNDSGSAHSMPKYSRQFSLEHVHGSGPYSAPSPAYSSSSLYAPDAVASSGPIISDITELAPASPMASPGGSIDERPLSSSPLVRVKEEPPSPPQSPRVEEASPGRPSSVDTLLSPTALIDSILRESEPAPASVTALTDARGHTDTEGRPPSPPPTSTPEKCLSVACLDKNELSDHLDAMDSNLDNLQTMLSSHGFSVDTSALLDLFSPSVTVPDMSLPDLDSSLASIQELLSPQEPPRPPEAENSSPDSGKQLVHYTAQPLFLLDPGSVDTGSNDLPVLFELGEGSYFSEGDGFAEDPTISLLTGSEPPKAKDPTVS
# How it was run: as §1
# SPIC = molecular target: T2, SPIC (Homo sapiens, UniProt Q8N5J4 1-248); details: protein: recombinant; tags: N-terminal GST; dsDNA, one strand shown
# T2 sequence: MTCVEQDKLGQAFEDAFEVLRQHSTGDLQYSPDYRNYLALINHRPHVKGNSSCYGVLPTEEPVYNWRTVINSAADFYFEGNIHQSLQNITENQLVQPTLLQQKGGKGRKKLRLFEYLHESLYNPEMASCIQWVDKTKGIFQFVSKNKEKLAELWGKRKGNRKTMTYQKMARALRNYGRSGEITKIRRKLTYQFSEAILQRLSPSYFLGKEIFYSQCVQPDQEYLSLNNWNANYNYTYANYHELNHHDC
# How it was run: as §1
# ELF4 = ELF4 (Homo sapiens, UniProt Q99607 1-663); details: protein: recombinant; tags: N-terminal GST; dsDNA, one strand shown
# Chain of ELF4 (Q99607 whole entry): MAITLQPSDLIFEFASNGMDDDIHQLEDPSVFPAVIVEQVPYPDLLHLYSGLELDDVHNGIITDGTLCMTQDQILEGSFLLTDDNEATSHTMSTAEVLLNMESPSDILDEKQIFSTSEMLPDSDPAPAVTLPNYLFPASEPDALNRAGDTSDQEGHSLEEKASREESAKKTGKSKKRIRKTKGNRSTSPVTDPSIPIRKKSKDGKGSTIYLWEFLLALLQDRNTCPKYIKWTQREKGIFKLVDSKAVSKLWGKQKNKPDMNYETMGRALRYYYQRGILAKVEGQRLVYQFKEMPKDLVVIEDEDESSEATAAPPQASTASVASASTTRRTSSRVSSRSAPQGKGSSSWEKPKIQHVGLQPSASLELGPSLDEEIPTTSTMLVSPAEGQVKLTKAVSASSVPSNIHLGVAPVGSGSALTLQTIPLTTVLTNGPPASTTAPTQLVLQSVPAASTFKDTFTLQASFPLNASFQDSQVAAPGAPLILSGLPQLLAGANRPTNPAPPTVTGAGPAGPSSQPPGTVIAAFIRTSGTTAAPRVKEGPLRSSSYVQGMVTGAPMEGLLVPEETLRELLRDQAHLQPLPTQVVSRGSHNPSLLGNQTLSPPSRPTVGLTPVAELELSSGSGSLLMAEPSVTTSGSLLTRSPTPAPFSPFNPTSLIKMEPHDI
# How it was run: as §1
# ELK4 = molecular target: T3, ELK4 (Homo sapiens, UniProt P28324-2 1-405); details: protein: recombinant; tags: N-terminal GST; dsDNA, one strand shown
# T3 sequence: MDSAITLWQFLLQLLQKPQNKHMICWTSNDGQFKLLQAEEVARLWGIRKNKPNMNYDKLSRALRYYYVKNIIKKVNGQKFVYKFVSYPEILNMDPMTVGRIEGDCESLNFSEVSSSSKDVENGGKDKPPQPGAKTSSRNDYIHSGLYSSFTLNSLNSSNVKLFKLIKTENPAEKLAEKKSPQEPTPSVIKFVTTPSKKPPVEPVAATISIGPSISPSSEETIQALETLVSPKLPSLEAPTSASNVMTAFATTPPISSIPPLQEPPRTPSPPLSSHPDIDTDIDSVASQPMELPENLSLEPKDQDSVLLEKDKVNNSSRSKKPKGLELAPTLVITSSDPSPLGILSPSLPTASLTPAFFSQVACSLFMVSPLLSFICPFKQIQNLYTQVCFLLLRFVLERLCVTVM
# How it was run: as §1
# ETV2 = molecular target: T4, ETV2 (Homo sapiens, UniProt O00321 1-342); details: protein: recombinant; tags: N-terminal GST; dsDNA, one strand shown
# T4 sequence: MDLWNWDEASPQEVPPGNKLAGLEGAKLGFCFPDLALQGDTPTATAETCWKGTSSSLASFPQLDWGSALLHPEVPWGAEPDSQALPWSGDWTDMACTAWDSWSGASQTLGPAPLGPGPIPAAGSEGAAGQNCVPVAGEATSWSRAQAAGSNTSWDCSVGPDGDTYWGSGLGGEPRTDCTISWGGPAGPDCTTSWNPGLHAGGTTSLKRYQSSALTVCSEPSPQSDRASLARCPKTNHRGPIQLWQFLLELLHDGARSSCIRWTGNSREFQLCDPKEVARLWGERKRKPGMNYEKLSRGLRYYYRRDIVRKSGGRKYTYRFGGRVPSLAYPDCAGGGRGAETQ
# How it was run: as §1
# ELF3 = molecular target: T5, ELF3 (Homo sapiens, UniProt P78545 1-371); details: protein: recombinant; tags: N-terminal GST; dsDNA, one strand shown
# T5 sequence: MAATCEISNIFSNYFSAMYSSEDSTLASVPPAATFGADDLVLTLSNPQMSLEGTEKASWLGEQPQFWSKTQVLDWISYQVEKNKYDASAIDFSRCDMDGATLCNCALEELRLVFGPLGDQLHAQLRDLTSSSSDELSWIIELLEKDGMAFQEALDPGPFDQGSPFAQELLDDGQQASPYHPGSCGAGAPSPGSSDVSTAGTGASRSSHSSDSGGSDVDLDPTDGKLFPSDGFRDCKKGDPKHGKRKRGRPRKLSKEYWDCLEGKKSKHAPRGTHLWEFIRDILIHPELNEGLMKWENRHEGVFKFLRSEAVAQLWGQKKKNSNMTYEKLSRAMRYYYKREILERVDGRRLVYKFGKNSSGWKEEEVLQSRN
# How it was run: as §1
# CRX = CRX (Homo sapiens, UniProt O43186 1-299); details: protein: recombinant; tags: N-terminal GST; dsDNA, one strand shown
# Chain of CRX (O43186 whole entry): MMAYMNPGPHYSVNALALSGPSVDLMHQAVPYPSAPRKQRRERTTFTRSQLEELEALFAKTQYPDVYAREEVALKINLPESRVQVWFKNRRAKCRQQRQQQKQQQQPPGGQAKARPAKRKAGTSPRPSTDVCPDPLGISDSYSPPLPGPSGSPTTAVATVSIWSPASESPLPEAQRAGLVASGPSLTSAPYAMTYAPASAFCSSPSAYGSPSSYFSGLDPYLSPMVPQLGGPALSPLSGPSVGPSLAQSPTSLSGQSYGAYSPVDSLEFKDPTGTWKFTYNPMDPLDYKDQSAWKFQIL
# How it was run: as §1
# ETV1 = ETV1 (Homo sapiens, UniProt P50549 1-477); details: protein: recombinant; tags: N-terminal GST; dsDNA, one strand shown
# Chain of ETV1 (P50549 whole entry): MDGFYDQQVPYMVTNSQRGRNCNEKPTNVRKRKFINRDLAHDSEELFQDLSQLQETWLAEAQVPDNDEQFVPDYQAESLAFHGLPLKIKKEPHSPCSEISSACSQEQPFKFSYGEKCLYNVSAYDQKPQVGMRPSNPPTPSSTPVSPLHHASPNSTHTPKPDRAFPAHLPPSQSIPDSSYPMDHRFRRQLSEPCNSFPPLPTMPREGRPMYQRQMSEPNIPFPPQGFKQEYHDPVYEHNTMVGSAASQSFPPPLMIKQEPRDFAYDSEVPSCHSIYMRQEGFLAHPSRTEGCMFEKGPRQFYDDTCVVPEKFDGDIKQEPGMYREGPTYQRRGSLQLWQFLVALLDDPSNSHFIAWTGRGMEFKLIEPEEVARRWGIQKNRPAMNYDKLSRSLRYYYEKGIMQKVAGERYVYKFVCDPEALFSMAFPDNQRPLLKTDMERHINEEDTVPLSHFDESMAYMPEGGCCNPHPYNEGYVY
# How it was run: as §1
# ERF = molecular target: T6, ERF (Homo sapiens, UniProt P50548 1-548); details: protein: recombinant; tags: N-terminal GST; dsDNA, one strand shown
# T6 sequence: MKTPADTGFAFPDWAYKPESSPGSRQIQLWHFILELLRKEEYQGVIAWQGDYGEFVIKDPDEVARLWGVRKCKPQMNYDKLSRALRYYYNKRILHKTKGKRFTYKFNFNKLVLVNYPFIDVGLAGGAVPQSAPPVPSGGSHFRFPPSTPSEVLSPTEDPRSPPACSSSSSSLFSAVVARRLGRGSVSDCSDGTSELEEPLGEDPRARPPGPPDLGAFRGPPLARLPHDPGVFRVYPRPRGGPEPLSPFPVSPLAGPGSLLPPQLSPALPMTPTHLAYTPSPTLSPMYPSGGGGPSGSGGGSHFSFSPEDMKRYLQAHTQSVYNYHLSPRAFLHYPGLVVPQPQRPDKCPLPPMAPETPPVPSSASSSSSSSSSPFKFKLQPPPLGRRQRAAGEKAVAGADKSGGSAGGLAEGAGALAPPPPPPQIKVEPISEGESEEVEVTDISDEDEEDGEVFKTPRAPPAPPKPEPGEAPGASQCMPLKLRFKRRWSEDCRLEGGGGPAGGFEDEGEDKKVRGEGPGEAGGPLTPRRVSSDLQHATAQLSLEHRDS
# How it was run: as §1
# ETV3L = molecular target: T7, ETV3L (Homo sapiens, UniProt Q6ZN32 1-361); details: protein: recombinant; tags: N-terminal GST; dsDNA, one strand shown
# T7 sequence: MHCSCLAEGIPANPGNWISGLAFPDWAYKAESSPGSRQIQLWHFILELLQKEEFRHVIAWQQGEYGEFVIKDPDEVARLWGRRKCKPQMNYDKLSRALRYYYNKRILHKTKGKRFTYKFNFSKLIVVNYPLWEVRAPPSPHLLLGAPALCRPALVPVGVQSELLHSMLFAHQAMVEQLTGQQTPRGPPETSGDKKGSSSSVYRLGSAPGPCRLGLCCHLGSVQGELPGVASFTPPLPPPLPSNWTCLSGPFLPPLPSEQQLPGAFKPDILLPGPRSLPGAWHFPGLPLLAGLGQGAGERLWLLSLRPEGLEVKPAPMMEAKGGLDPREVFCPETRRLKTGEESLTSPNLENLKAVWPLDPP
# How it was run: as §1
# ETS2 = molecular target: T8, ETS2 (Homo sapiens, UniProt P15036 1-469); details: protein: recombinant; tags: N-terminal GST; dsDNA, one strand shown
# T8 sequence: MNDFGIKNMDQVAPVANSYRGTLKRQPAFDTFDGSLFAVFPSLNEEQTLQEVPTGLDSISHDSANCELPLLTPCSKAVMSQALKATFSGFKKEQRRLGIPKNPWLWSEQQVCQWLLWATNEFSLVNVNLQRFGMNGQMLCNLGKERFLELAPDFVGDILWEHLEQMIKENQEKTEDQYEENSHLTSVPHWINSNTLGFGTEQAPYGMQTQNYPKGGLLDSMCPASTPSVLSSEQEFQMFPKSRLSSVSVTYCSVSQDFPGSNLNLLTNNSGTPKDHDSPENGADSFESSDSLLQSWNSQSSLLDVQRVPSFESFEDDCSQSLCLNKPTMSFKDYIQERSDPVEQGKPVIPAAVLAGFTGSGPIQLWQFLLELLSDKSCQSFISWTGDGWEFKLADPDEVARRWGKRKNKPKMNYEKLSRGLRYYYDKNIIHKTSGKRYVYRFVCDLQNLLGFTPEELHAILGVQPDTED
# How it was run: as §1
# SPDEF = molecular target: T9, SPDEF (Homo sapiens, UniProt O95238 1-335); details: protein: recombinant; tags: N-terminal GST; dsDNA, one strand shown
# T9 sequence: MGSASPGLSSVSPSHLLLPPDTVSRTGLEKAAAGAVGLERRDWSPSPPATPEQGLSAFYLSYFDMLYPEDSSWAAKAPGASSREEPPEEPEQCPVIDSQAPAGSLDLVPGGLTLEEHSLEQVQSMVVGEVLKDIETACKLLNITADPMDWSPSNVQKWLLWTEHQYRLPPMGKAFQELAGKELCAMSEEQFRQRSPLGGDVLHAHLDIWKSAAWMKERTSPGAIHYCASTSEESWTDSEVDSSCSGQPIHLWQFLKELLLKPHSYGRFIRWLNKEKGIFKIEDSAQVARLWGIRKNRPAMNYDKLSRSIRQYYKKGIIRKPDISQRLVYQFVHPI
# How it was run: as §1
# ETV7 = molecular target: T10, ETV7 (Homo sapiens, UniProt Q9Y603 1-341); details: protein: recombinant; tags: N-terminal GST; dsDNA, one strand shown
# T10 sequence: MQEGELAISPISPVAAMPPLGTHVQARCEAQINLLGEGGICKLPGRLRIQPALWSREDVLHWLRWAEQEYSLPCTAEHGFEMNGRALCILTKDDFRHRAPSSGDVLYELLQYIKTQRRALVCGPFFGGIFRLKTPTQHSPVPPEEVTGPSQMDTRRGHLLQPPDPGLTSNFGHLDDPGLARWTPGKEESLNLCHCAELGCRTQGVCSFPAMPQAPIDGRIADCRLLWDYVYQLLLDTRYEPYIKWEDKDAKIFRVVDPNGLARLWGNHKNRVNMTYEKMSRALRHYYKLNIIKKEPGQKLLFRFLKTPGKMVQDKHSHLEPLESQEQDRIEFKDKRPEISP
# How it was run: as §1
# ELF5 = molecular target: T11, ELF5 (Homo sapiens, UniProt Q9UKW6-2 1-255); details: protein: recombinant; tags: N-terminal GST; dsDNA, one strand shown
# T11 sequence: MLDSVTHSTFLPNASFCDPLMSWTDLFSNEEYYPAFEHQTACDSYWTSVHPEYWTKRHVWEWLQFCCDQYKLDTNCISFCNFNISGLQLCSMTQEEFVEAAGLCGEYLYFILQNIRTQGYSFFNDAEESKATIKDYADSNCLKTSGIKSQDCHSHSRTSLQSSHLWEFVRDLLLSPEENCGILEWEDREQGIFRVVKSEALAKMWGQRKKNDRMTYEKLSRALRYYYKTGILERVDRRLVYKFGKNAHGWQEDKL
# How it was run: as §1
# ETV3 = molecular target: T12, ETV3 (Homo sapiens, UniProt P41162-2 1-143); details: protein: recombinant; tags: N-terminal GST; dsDNA, one strand shown
# T12 sequence: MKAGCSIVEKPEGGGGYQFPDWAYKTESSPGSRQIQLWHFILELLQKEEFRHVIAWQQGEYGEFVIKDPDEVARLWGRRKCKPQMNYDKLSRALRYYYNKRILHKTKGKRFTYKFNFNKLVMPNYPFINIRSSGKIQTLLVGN
# How it was run: as §1
# ETV6 = ETV6 (Homo sapiens, UniProt P41212 1-452); details: protein: recombinant; tags: N-terminal GST; dsDNA, one strand shown
# Chain of ETV6 (P41212 whole entry): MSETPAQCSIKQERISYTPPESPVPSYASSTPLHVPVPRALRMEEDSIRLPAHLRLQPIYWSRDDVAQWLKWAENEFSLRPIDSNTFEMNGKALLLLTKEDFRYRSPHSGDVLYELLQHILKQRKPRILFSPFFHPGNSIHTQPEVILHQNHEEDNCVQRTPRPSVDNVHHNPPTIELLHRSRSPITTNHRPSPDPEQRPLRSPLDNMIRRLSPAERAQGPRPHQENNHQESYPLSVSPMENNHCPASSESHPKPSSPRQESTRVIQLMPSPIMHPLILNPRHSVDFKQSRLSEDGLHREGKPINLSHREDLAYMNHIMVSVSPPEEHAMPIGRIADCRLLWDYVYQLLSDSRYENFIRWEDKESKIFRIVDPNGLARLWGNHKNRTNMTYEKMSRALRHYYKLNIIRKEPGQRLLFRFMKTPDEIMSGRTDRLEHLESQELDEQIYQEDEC
# How it was run: as §1
sequence,measurement,setting,value
CTTCCA,binding signal,FEV,"1.43 fold enrichment (6-mer frequency, TF over GST control)"
same,binding signal,ETV5,"1.46 fold enrichment (6-mer frequency, TF over GST control)"
same,binding signal,HSF1,"2.18 fold enrichment (6-mer frequency, TF over GST control)"
same,binding signal,SPIC,"1.44 fold enrichment (6-mer frequency, TF over GST control)"
same,binding signal,ELF4,"1.33 fold enrichment (6-mer frequency, TF over GST control)"
same,binding signal,ELK4,"1.45 fold enrichment (6-mer frequency, TF over GST control)"
same,binding signal,ETV2,"1.37 fold enrichment (6-mer frequency, TF over GST control)"
same,binding signal,ELF3,"1.49 fold enrichment (6-mer frequency, TF over GST control)"
same,binding signal,CRX,"1.42 fold enrichment (6-mer frequency, TF over GST control)"
same,binding signal,ETV1,"1.48 fold enrichment (6-mer frequency, TF over GST control)"
same,binding signal,ERF,"1.55 fold enrichment (6-mer frequency, TF over GST control)"
same,binding signal,ETV3L,"1.52 fold enrichment (6-mer frequency, TF over GST control)"
same,binding signal,ETS2,"1.45 fold enrichment (6-mer frequency, TF over GST control)"
same,binding signal,SPDEF,"1.45 fold enrichment (6-mer frequency, TF over GST control)"
same,binding signal,ETV7,"1.36 fold enrichment (6-mer frequency, TF over GST control)"
same,binding signal,ELF5,"1.64 fold enrichment (6-mer frequency, TF over GST control)"
same,binding signal,ETV3,"1.41 fold enrichment (6-mer frequency, TF over GST control)"
same,binding signal,ETV6,"1.76 fold enrichment (6-mer frequency, TF over GST control)"
